Experimental data published in PubChem BioAssay (Tox21).
Inconclusive results are not listed. Active and inactive are the calls of the source. Unless noted, the call rests on the fitted dose curve; in most records, active means well fitted curve in the direction sought with a large enough effect in the repeat runs; inconclusive means weak or mixed curves; inactive means no such curve, though single readings can be large; an effect the other way counts as inactive or inconclusive.

How the values were obtained:
[1] = molecular target: Peroxisome proliferator-activated receptor delta (Homo sapiens) (UniProt Q03181); assay: qHTS assay to identify small molecule agonists of the peroxisome proliferator-activated receptor delta (PPARd) signaling pathway (AID 743212; calls by dose curve)
Summary of the method: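 Beta-lactamase reporter readout: a ratiometric FRET signal from the LiveBLAzer substrate after 2 h at room temperature. Compound exposure at 37 °C in PPARδ-bla HEK293H cells driven by an upstream activator sequence.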

[2] = qHTS assay to identify small molecule antagonists of the peroxisome proliferator-activated receptor delta (PPARd) signaling pathway - cell viability counter screen (AID 743213); further: nearly all actives have a fitted effect of over 50% in size
Summary of the method: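 PPARd-bla HEK293H cells (3000/well) got compound plus 300 nM L165041 agonist for 17 h at 37 C. Viability in the same wells came from CellTiter-Glo luminescence after 30 min at room temperature.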

[3] = qHTS assay to identify small molecule antagonists of the farnesoid-X-receptor (FXR) signaling pathway - cell viability counter screen (AID 743221; active means well fitted cell-killing curve with a large enough effect in the repeat runs, not every such curve was filed as active; further: nearly all actives have a fitted effect of over 50% in size)
Summary of the method: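 Quantitative HTS of the Tox21 10K library run in parallel with the beta-lactamase reporter read. HEK 293T cells carrying a UAS-driven bla reporter got compound and 50 uM CDCA (final) for 16 h; ATP-based luminescence followed.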

[4] = qHTS assay to identify small molecule agonists of the NFkB signaling pathway - cell viability counter screen (AID 1159515; calls by dose curve; further: series mostly up to about 61 µM; nearly all actives have a fitted effect of over 55% in size)
Summary of the method: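 ME-180 NFkB-bla cells, 2,000/well; overnight attach; compound 5 hr, 37 C/5% CO2; LiveBLAzer substrate 1.5 hr RT; then CellTiter-Glo in same wells, 30 min RT, luminescence read.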

[5] = qHTS assay to identify small molecule agonists of the endoplasmic reticulum stress response signaling pathway (AID 1159516; active means well fitted activation curve with a large enough effect in the signal ratio in the repeat runs, not every such curve was filed as active; the % refers to the signal ratio)
Summary of the method: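 HeLa ESRE-bla reporter line; cpd 5 h, 37 C/5% CO2; LiveBLAzer B/G FRET substrate 2 h RT; ex 405, em 460/530 nm.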

[6] = qHTS assay to identify small molecule agonists of the endoplasmic reticulum stress response signaling pathway - cell viability counter screen (AID 1159517; calls by dose curve;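 further: HeLa cells carrying an ER stress response element beta-lactamase reporter; series mostly up to about 61 µM; nearly all actives have a fitted effect of over 50% in size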)
Summary of the method: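 ESRE-bla HeLa cells (1,500/well) were plated overnight at 37 C and exposed to compounds for 5 hr. After the 2 hr beta-lactamase substrate read, CellTiter-Glo went into the same wells, and luminescence was read after 30 min at room temperature.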

[7] = molecular target: Peroxisome proliferator-activated receptor delta (Homo sapiens) (UniProt Q03181); assay: qHTS assay to identify small molecule antagonists of the peroxisome proliferator-activated receptor delta (PPARd) signaling pathway (AID 743215; active means well fitted inhibition curve with a large enough effect in the signal ratio in the repeat runs, not every such curve was filed as active; the % refers to the signal ratio;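 further: cells stimulated with agonist L165041 at 300 nM final during compound exposure; series mostly up to about 62 µM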)
Summary of the method: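 HEK293H GeneBLAzer PPARd UAS-bla reporter cells; cpd + L165041 300 nM final, 17 h 37 C; LiveBLAzer B/G FRET substrate 2 h RT; fluorescence intensity read-out. Antagonist mode.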

[8] = molecular target: Bile acid receptor (Homo sapiens) (UniProt Q96RI1); assay: qHTS assay to identify small molecule antagonists of the farnesoid-X-receptor (FXR) signaling pathway (AID 743217; active means well fitted inhibition curve with a large enough effect in the signal ratio in the repeat runs, not every such curve was filed as active; the % refers to the signal ratio)
Summary of the method: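 Read-out: beta-lactamase FRET fluorescence (LiveBLAzer B/G substrate, 2 h, room temperature) in GeneBLAzer FXR-UAS-bla HEK 293T cells. Compounds were co-dosed with 50 uM chenodeoxycholic acid (final) and incubated 16 h at 37 °C.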

[9] = qHTS assay to identify small molecule agonists of the farnesoid-X-receptor (FXR) signaling pathway - cell viability counter screen (AID 743218); further: nearly all actives have a fitted effect of over 45% in size
Summary of the method: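 Luminescence from CellTiter-Glo, read after 30 min at RT, reports viability of GeneBLAzer FXR-UAS-bla HEK 293T cells treated 16 h with compounds in the wells used for the beta-lactamase reporter.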

[10] = molecular target: Bile acid receptor (Homo sapiens) (UniProt Q96RI1); assay: qHTS assay to identify small molecule agonists of the farnesoid-X-receptor (FXR) signaling pathway (AID 743220; active means well fitted activation curve with a large enough effect in the signal ratio in the repeat runs, not every such curve was filed as active; the % refers to the signal ratio)
Summary of the method: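 FXR-UAS-bla HEK 293T cells carrying a UAS-driven beta-lactamase reporter were plated for 5 h at 37C/5% CO2, then exposed to DMSO-dissolved Tox21 10K compounds for 16 h at 37C. A LiveBLAzer B/G FRET substrate was loaded for 2 h at room temperature before fluorescence reading.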

[11] = molecular target: Vitamin D3 receptor (Homo sapiens) (UniProt P11473); assay: qHTS assay to identify small molecule antagonists of the vitamin D receptor (VDR) signaling pathway (AID 743223; active means well fitted inhibition curve with a large enough effect in the signal ratio in the repeat runs, not every such curve was filed as active; the % refers to the signal ratio)
Summary of the method: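 Fluorescence from LiveBLAzer B/G FRET substrate, read after 2 h at room temperature, reflects beta-lactamase reporter activity in VDR-bla cells treated 16 h at 37C with compounds and agonist 1alpha,25-dihydroxyvitamin D3 (3 nM final).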

[12] = qHTS assay to identify small molecule agonists of the vitamin D receptor (VDR) signaling pathway - cell viability counter screen (AID 743224); further: series mostly up to about 63 µM; nearly all actives have a fitted effect of over 50% in size
Summary of the method: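 Cytotoxicity counter screen: VDR-bla cells, 16 h compound exposure at 37C, 5% CO2; CellTiter-Glo luminescence, 30 min RT, same wells as bla read.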

[13] = qHTS assay to identify small molecule antagonists of the vitamin D receptor (VDR) signaling pathway - cell viability counter screen (AID 743225); further: nearly all actives have a fitted effect of over 50% in size
Summary of the method: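 Cells (VDR-UAS-bla HEK 293T) are plated, rested 4 h at 37C, dosed with compound and 3 nM final 1-alpha,25-dihydroxy vitamin D3, and incubated 16 h. Viability is taken from CellTiter-Glo luminescence in the reporter wells.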

[14] = qHTS assay to identify small molecule antagonists of the retinoid-related orphan receptor gamma (ROR-gamma) signaling pathway - cell viability counter screen (AID 1159520); further: nearly all actives have a fitted effect of over 50% in size
Summary of the method: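 Cytotoxicity was read from cellular ATP (CellTiter-Glo luminescence) after 16 hr at 37 C with 1 uM doxycycline induction. The inducer was added 2 hr after compound transfer to Tet-on ROR gamma CHO cells.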

[15] = molecular target: Nuclear receptor ROR-gamma (Homo sapiens) (UniProt P51449); assay: qHTS assay to identify small molecule antagonists of the retinoid-related orphan receptor gamma (ROR-gamma) signaling pathway (AID 1159521)
Summary of the method: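 RORγ antagonism is scored from reduced reporter luminescence in Tet-on CHO cells. Induction used 1 uM final doxycycline hyclate for 16 h at 37 C, following a 2 h compound exposure.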

[16] = qHTS assay to identify small molecule agonists of the AP-1 signaling pathway - cell viability counter screen (AID 1159525; calls by dose curve; further: nearly all actives have a fitted effect of over 55% in size)
Summary of the method: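 Intracellular ATP by Cell Titer Glo luminescence (30 min, RT) in the same ME-180 AP-1-bla wells after the 5 h compound exposure at 37 °C. Normalised to tetra n-octyl ammonium bromide and DMSO controls.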

[17] = qHTS assay to identify small molecule agonists of the AP-1 signaling pathway (AID 1159526; calls by dose curve)
[18] = molecular target: Vitamin D3 receptor (Homo sapiens) (UniProt P11473); assay: qHTS assay to identify small molecule agonists of the vitamin D receptor (VDR) signaling pathway (AID 743222; calls by dose curve)
Summary of the method: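 Beta-lactamase reporter readout (LiveBLAzer B/G FRET, 2 h RT) in VDR-bla cells after 16 h compound treatment at 37C, 5% CO2; cells pre-incubated 4 h before pin transfer of DMSO solutions.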

[19] = molecular target: Retinoic acid receptor RXR-alpha (Homo sapiens) (UniProt P19793); assay: qHTS assay to identify small molecule agonists of the RXR signaling pathway (AID 1159527; calls by dose curve; further: nearly all actives have a fitted effect of over 35% in size)
Summary of the method: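 qHTS of the Tox21 10K library in GeneBLAzer RXR-alpha HEK 293T cells carrying a beta-lactamase reporter […]; 16 hr treatment, 9-cis retinoic acid as agonist control, FRET read-out.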

[20] = qHTS assay to identify small molecule agonists of the peroxisome proliferator-activated receptor delta (PPARd) signaling pathway - cell viability counter screen (AID 743211); further: nearly all actives have a fitted effect of over 55% in size
Summary of the method: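 Viability of GeneBLAzer PPARd UAS-bla HEK293H cells was assessed after 17 h compound incubation at 37C, using CellTiter-Glo reagent added after the reporter read and luminescence recorded 30 min later.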

Measured: Potency

Chain of Vitamin D3 receptor (Homo sapiens) (P11473 whole entry, looked up): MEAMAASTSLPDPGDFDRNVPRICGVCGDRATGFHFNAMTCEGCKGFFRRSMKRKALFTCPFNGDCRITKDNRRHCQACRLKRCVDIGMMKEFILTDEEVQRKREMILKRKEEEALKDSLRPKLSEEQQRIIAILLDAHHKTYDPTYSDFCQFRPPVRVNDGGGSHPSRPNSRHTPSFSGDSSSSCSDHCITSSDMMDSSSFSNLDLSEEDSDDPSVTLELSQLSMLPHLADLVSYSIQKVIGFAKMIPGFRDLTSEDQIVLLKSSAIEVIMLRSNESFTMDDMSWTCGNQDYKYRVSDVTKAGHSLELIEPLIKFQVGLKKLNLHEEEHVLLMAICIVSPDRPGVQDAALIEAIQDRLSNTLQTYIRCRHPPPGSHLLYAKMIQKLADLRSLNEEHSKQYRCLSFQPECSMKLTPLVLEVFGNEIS
Chain of Retinoic acid receptor RXR-alpha (Homo sapiens) (P19793 whole entry, looked up): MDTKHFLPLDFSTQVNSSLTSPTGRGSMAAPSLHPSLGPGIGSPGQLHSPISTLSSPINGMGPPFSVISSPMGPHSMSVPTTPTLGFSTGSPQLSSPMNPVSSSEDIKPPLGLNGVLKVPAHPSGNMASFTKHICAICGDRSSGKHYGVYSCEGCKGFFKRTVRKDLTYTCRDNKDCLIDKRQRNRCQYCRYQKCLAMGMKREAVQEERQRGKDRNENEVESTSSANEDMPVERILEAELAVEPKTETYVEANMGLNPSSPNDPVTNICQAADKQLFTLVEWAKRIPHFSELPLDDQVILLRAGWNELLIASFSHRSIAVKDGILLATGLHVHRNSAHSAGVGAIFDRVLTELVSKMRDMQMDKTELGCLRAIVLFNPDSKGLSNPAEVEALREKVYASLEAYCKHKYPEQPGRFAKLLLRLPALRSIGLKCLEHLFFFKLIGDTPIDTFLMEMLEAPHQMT
Chain of Bile acid receptor (Homo sapiens) (Q96RI1 whole entry, looked up): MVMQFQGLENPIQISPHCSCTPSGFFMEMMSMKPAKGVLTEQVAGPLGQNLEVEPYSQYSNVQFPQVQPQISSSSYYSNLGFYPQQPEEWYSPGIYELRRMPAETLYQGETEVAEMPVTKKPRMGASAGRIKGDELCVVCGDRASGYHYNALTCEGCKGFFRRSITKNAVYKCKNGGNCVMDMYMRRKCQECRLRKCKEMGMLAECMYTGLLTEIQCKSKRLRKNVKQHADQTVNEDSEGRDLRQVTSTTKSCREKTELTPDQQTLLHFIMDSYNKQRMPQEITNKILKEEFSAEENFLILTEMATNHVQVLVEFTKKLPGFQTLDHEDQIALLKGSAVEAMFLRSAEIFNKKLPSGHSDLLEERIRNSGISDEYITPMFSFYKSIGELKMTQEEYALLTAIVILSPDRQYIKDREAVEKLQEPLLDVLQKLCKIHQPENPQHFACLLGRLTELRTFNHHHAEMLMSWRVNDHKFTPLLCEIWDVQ
Chain of Peroxisome proliferator-activated receptor delta (Homo sapiens) (Q03181 whole entry, looked up): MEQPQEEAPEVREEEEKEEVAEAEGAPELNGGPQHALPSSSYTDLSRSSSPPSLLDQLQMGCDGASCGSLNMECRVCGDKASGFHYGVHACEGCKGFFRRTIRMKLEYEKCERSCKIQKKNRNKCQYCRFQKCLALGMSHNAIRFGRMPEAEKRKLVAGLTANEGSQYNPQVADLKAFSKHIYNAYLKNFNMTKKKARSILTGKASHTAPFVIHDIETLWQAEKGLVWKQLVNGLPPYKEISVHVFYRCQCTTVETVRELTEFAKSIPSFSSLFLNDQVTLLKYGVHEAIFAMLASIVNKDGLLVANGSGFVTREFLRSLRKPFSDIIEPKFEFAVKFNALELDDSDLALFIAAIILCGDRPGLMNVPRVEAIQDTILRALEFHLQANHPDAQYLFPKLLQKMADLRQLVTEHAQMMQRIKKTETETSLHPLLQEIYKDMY

c1ccc(C(O[C@@H]2CCCN(CCc3ccc4c(c3)OCO4)C2)c2ccccc2)cc1
inactive: [1] | [2] | [3] | [4] | [5] | [6]

Nc1ccc(Oc2ccc(Cl)cc2)cc1
not listed: [6] | [18] | [19] | [20]
inactive: all other assays above

CCC(=O)C(=O)CC
not listed: [6] | [8] | [10] | [20]
inactive: all other assays above

Cc1c(F)c(N2CCNC(C)C2)cc2c1c(=O)c(C(=O)O)cn2C1CC1 (stereo unspecified)
not listed: [6] | [8] | [10] | [12] | [19] | [20]
inactive: all other assays above

Cc1ccc(C(=O)O)cc1
not listed: [6] | [11] | [18] | [20]
inactive: all other assays above

Cc1nc2n(c(=O)c1CCN1CCC(c3noc4cc(F)ccc34)CC1)CCCC2
not listed: [6] | [8] | [10] | [11]
inactive: all other assays above

CCCCCCCCCCOC(=O)c1ccccc1C(=O)OCCCCCCCC
not listed: [2] | [6] | [7] | [8] | [10] | [11] | [12] | [18]
inactive: all other assays above

OC[C@@H](O)[C@@H](O)CO
not listed: [6] | [8] | [10] | [11] | [18]
inactive: all other assays above
